According to PubChem BioAssay (NCI):
Where “and” joins values, the source holds several entries; their conditions need not be identical. Equal values may be shown once. About 83,000 compounds went through this panel and 20% of them were active in at least one assay; those are over-represented in the sample as a whole.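 48-hour exposure, single concentration, 96-well plates; percent growth endpoint where 0 means no net growth. Active: below 10.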 Calls of active or inactive are those of the source.

What was measured:
Experiment in all cases: NCI-60 one-dose screen, 48 h (100 = growth as untreated, 0 = no growth, -100 = all killed)
Conditions in all cases: 10 µM unless noted
SR leukemia = tested on: SR leukemia
RPMI-8226 leukemia = tested on: RPMI-8226 leukemia
OVCAR-8 ovarian = tested on: OVCAR-8 ovarian
OVCAR-5 ovarian = tested on: OVCAR-5 ovarian
OVCAR-4 ovarian = tested on: OVCAR-4 ovarian
SK-OV-3 ovarian = tested on: SK-OV-3 ovarian
OVCAR-3 ovarian = tested on: OVCAR-3 ovarian
HS 578T breast = tested on: HS 578T breast
NCI/ADR-RES ovarian = tested on: NCI/ADR-RES ovarian
T-47D breast = tested on: T-47D breast
BT-549 breast = tested on: BT-549 breast
MDA-MB-435 melanoma = tested on: MDA-MB-435 melanoma
SW-620 colon = tested on: SW-620 colon
MCF7 breast = tested on: MCF7 breast
HCT-116 colon = tested on: HCT-116 colon
HCC-2998 colon = tested on: HCC-2998 colon
KM12 colon = tested on: KM12 colon
IGROV1 ovarian = tested on: IGROV1 ovarian

Measured: growth

CCN(CC)C(=S)SCCO
inactive: SR leukemia 92.5% | RPMI-8226 leukemia 99.5% | OVCAR-8 ovarian 103% | OVCAR-5 ovarian 110% | OVCAR-4 ovarian 113% | SK-OV-3 ovarian 111% | OVCAR-3 ovarian 106% | HS 578T breast 103% | NCI/ADR-RES ovarian 102% | T-47D breast 101% | BT-549 breast 144% | MDA-MB-435 melanoma 111% | SW-620 colon 106% | MCF7 breast 104% | HCT-116 colon 107% | HCC-2998 colon 94.1% | KM12 colon 105%

CCOC(=O)c1ccncc1
inactive: SR leukemia 101% | RPMI-8226 leukemia 106% | OVCAR-8 ovarian 112% | OVCAR-5 ovarian 107% | OVCAR-4 ovarian 117% | SK-OV-3 ovarian 105% | IGROV1 ovarian 111% | OVCAR-3 ovarian 105% | HS 578T breast 101% | NCI/ADR-RES ovarian 110% | MDA-MB-435 melanoma 107% | SW-620 colon 104% | MCF7 breast 97.9% | HCT-116 colon 107% | HCC-2998 colon 105% | KM12 colon 105%

O=C1c2cccnc2-c2ncccc21
inactive: SR leukemia 120% [100 µM] | RPMI-8226 leukemia 99.8% [100 µM] | OVCAR-8 ovarian 106% [100 µM] | OVCAR-5 ovarian 122% [100 µM] | OVCAR-4 ovarian 109% [100 µM] | SK-OV-3 ovarian 107% [100 µM] | OVCAR-3 ovarian 110% [100 µM] | HS 578T breast 89.5% [100 µM] | NCI/ADR-RES ovarian 102% [100 µM] | T-47D breast 98.9% [100 µM] | BT-549 breast 104% [100 µM] | MDA-MB-435 melanoma 103% [100 µM] | SW-620 colon 109% [100 µM] | HCT-116 colon 107% [100 µM] | HCC-2998 colon 112% [100 µM] | KM12 colon 103% [100 µM]

CC(NC(=O)CCl)c1ccccc1 (stereo unspecified)
inactive: SR leukemia 99.2% | RPMI-8226 leukemia 107% | OVCAR-8 ovarian 105% | OVCAR-5 ovarian 109% | OVCAR-4 ovarian 98.7% | SK-OV-3 ovarian 102% | OVCAR-3 ovarian 102% | HS 578T breast 92.5% | NCI/ADR-RES ovarian 104% | T-47D breast 103% | BT-549 breast 95.3% | MDA-MB-435 melanoma 99.7% | SW-620 colon 96.4% | MCF7 breast 94% | HCT-116 colon 97.6% | HCC-2998 colon 106% | KM12 colon 105%

O=[N+]([O-])c1ccc(N/N=C/C2CCCCCC2)c([N+](=O)[O-])c1
inactive: SR leukemia 82.9% | RPMI-8226 leukemia 90.3% | OVCAR-8 ovarian 102% | OVCAR-5 ovarian 99.1% | OVCAR-4 ovarian 98.5% | SK-OV-3 ovarian 102% | OVCAR-3 ovarian 99.8% | HS 578T breast 96.9% | NCI/ADR-RES ovarian 104% | T-47D breast 84% | BT-549 breast 91% | MDA-MB-435 melanoma 87.6% | SW-620 colon 79% | MCF7 breast 94.8% | HCT-116 colon 103% | HCC-2998 colon 106% | KM12 colon 71.6%

O=[N+]([O-])c1cccc2ccc(N/N=C/c3ccccc3O)nc12
inactive: SR leukemia 60.4% | OVCAR-8 ovarian 91.9% and 95% | OVCAR-5 ovarian 113% and 116% | OVCAR-4 ovarian 93.3% and 100% | SK-OV-3 ovarian 108% and 111% | OVCAR-3 ovarian 40.5% and 101% | HS 578T breast 83.6% and 98.7% | NCI/ADR-RES ovarian 59% and 106% | T-47D breast 38.1% and 78% | MDA-MB-435 melanoma 101% and 106% | SW-620 colon 21.7% and 96.4% | MCF7 breast 42.5% and 61.7% | HCT-116 colon 20.8% and 67.8% | HCC-2998 colon 110% | KM12 colon 86.8% and 84.3%
6.55% (active) and 93.4% (inactive): RPMI-8226 leukemia

Nc1nc(-c2ccccn2)cc(-c2cc(-c3ccccn3)nc(N)n2)n1
inactive: SR leukemia 92% | RPMI-8226 leukemia 111% | OVCAR-8 ovarian 106% | OVCAR-5 ovarian 109% | OVCAR-4 ovarian 105% | SK-OV-3 ovarian 119% | IGROV1 ovarian 108% | OVCAR-3 ovarian 110% | HS 578T breast 127% | NCI/ADR-RES ovarian 107% | BT-549 breast 117% | MDA-MB-435 melanoma 119% | SW-620 colon 133% | HCT-116 colon 111% | HCC-2998 colon 104% | KM12 colon 107%

Nc1c(S(=O)(=O)O)cc(Br)c2c1C(=O)c1ccccc1C2=O
inactive: SR leukemia 93.8% and 91.4% | RPMI-8226 leukemia 96.7% and 104% | OVCAR-8 ovarian 106% and 92.1% | OVCAR-5 ovarian 113% and 101% | OVCAR-4 ovarian 101% and 111% | SK-OV-3 ovarian 85.6% and 102% | OVCAR-3 ovarian 102% and 121% | HS 578T breast 112% and 94.3% | NCI/ADR-RES ovarian 108% and 115% | T-47D breast 90% and 96.7% | BT-549 breast 110% | MDA-MB-435 melanoma 105% and 115% | SW-620 colon 109% and 111% | MCF7 breast 96.8% and 93.8% | HCT-116 colon 109% | HCC-2998 colon 108% and 109% | KM12 colon 104% and 108%

O=P(O)(O)OC1C(OP(=O)(O)O)C(OP(=O)(O)O)C(OP(=O)(O)O)C(OP(=O)(O)O)C1OP(=O)(O)O.[Cu+2] (stereo unspecified)
inactive: SR leukemia 81.4% | RPMI-8226 leukemia 101% | OVCAR-8 ovarian 76.8% | OVCAR-5 ovarian 155% | OVCAR-4 ovarian 110% | SK-OV-3 ovarian 114% | OVCAR-3 ovarian 123% | HS 578T breast 92.4% | NCI/ADR-RES ovarian 97.3% | T-47D breast 101% | BT-549 breast 126% | MDA-MB-435 melanoma 101% | SW-620 colon 95.6% | MCF7 breast 86.8% | HCT-116 colon 96.6% | HCC-2998 colon 96.3% | KM12 colon 100%

O=C(O)C1CSCN1 (stereo unspecified)
inactive: SR leukemia 97.4% | RPMI-8226 leukemia 106% and 105% | OVCAR-8 ovarian 113% and 98.8% | OVCAR-5 ovarian 118% and 88.8% | OVCAR-4 ovarian 112% and 102% | SK-OV-3 ovarian 105% and 94.9% | OVCAR-3 ovarian 120% and 107% | HS 578T breast 136% and 112% | NCI/ADR-RES ovarian 108% and 87.2% | T-47D breast 107% and 97.9% | BT-549 breast 99% | MDA-MB-435 melanoma 95.5% and 104% | SW-620 colon 115% and 113% | HCT-116 colon 108% and 94.4% | KM12 colon 117% and 110%
133% (inactive) and -20.6% (active): HCC-2998 colon

O=[N+]([O-])c1ccc(N2CCN=N2)cc1
inactive: SR leukemia 78.6% | RPMI-8226 leukemia 92.7% | OVCAR-8 ovarian 88% | OVCAR-5 ovarian 87.7% | OVCAR-4 ovarian 95.9% | SK-OV-3 ovarian 89.6% | IGROV1 ovarian 96.1% | OVCAR-3 ovarian 99.8% | HS 578T breast 101% | NCI/ADR-RES ovarian 100% | BT-549 breast 85.3% | MDA-MB-435 melanoma 77.5% | SW-620 colon 81.8% | MCF7 breast 87.5% | HCT-116 colon 81.7% | HCC-2998 colon 107% | KM12 colon 77.3%

N#Cc1c(N)nc2c(c(-c3ccc(Cl)cc3)nn2-c2ccccc2)c1C#N
inactive: SR leukemia 104% [100 µM] | RPMI-8226 leukemia 108% [100 µM] | OVCAR-8 ovarian 99.8% [100 µM] | OVCAR-5 ovarian 123% [100 µM] | OVCAR-4 ovarian 111% [100 µM] | SK-OV-3 ovarian 94.8% [100 µM] | OVCAR-3 ovarian 122% [100 µM] | HS 578T breast 83.9% [100 µM] | NCI/ADR-RES ovarian 101% [100 µM] | T-47D breast 97.4% [100 µM] | BT-549 breast 94.2% [100 µM] | MDA-MB-435 melanoma 104% [100 µM] | SW-620 colon 107% [100 µM] | MCF7 breast 97.1% [100 µM] | HCT-116 colon 94.7% [100 µM] | HCC-2998 colon 111% [100 µM] | KM12 colon 103% [100 µM]

Cc1ccc(C(=O)c2ccc(C)cc2)cc1
inactive: SR leukemia 84.3% and 110% | RPMI-8226 leukemia 86.8% and 96.4% | OVCAR-8 ovarian 94.3% and 109% | OVCAR-5 ovarian 103% | OVCAR-4 ovarian 87.2% and 117% | SK-OV-3 ovarian 101% and 107% | IGROV1 ovarian 86.3% and 99% | OVCAR-3 ovarian 99.1% and 105% | HS 578T breast 101% | NCI/ADR-RES ovarian 93% | MDA-MB-435 melanoma 103% and 105% | SW-620 colon 104% and 101% | HCT-116 colon 92.5% and 98% | HCC-2998 colon 87.5% and 99.8% | KM12 colon 102% and 108%

O=C1C2=C(Nc3cc(Cl)ccc3N2)OC1c1c[nH]c2ccc(COc3ccccc3)cc12 (stereo unspecified)
inactive: SR leukemia 85.4% | RPMI-8226 leukemia 59.3% | OVCAR-8 ovarian 46.9% | OVCAR-5 ovarian 88.2% | OVCAR-4 ovarian 31.8% | SK-OV-3 ovarian 26.7% | IGROV1 ovarian 65.3% | OVCAR-3 ovarian 55.1% | HS 578T breast 29.6% | NCI/ADR-RES ovarian 51.4% | MDA-MB-435 melanoma 84.6% | SW-620 colon 85% | MCF7 breast 64.2% | HCT-116 colon 72.4% | HCC-2998 colon 83.7% | KM12 colon 87.1%

C/C=C(/C(=O)NC(N)=O)C(C)C
inactive: SR leukemia 88.7% | RPMI-8226 leukemia 113% | OVCAR-8 ovarian 96.2% | OVCAR-5 ovarian 116% | OVCAR-4 ovarian 119% | SK-OV-3 ovarian 99.4% | IGROV1 ovarian 114% | OVCAR-3 ovarian 104% | HS 578T breast 107% | NCI/ADR-RES ovarian 107% | MDA-MB-435 melanoma 107% | SW-620 colon 94.5% | MCF7 breast 94% | HCT-116 colon 99.5% | HCC-2998 colon 115% | KM12 colon 90.8%
